Experimental data published in PubChem BioAssay (Tox21).
Several values for one entry are separate records, joined by “and”; a condition that tells them apart may be missing. Identical values can stand only once. Inconclusive results are not listed. Entries that show only a call come without a potency. Activity calls are given as the source filed them. Unless noted, calls follow the shape of the full dose curve.

Test system: not listed separately
Assay: p53 small molecule agonists, cell-based qHTS assay (AID 1963582; active = well fitted activation curve with a large enough effect in the signal ratio in the repeat runs, not every such curve was filed as active; the % refers to the signal ratio)
Conditions: HCT-116 p53RE-bla reporter, beta-lactamase FRET ratio, 16 h; series mostly up to 66 µM
Outline: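 Fluorescence intensity read-out of a beta-lactamase reporter under a p53 response element. Cells were exposed to DMSO-dissolved compounds for 16 h at 37 C, then developed with FRET substrate for 2 h at RT.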
Potency is read from the fitted curve at half-maximal effect.

| SMILES | Potency |
| --- | --- |
| CCN(CC)c1ccc2c(C)cc(=O)oc2c1 | 25.9 µM (active) and 32.4 µM (active) |
| C/C=C/C(=O)C1=C(C)C=CCC1(C)C | inactive |
| CC(C)=CCC/C(C)=C/C#N | inactive |
| C1CSCCS1 | inactive |
| CCCCCCCCS(=O)(=O)Cl | inactive |
| O=C1CC2CC1C1CCCC21 (centres undefined) | inactive |
| NNc1nncc2ccccc12 | inactive |
| CCC(=O)O[C@@H]1C[C@H]2CC[C@]1(C)C2(C)C | inactive |
| CC1(C)C(C=C(Cl)Cl)C1C(=O)OCc1cccc(Oc2ccccc2)c1 (centres undefined) | inactive |
| CC(C)NCC(O)COc1cccc2ccccc12 (centres undefined) | inactive |
| CC(C)c1ccc(C=O)cc1 | inactive |
| OCCC(F)(F)C(F)(F)C(F)(F)C(F)(F)C(F)(F)C(F)(F)F | inactive |
| COCCCOc1ccnc(CS(=O)c2nc3ccccc3[nH]2)c1C (centres undefined) | inactive |
| NC(=O)c1ccccc1Cl | inactive |
| CC(=O)Nc1ncc([N+](=O)[O-])s1 | inactive |
| NC(=O)CCCCC(N)=O | inactive |
| Nc1ccc(N)c(Cl)c1 | inactive |
| CS(=O)(=O)O | inactive |
| CCCCCCCCOCCC#N | inactive |
| O=C(O)c1ccccc1OP(=O)(O)O | inactive |
| CCOC(=O)CN1CCCC1=O | inactive |
| CC(=O)O[C@H]1C[C@@H]2CC[C@@]1(C)C2(C)C | inactive |
| O=C(O)c1cc(=O)c2c(OCC(O)COc3cccc4oc(C(=O)O)cc(=O)c34)cccc2o1 | inactive |
| CC(=O)CC(C)(C)C1CCCCC1 | inactive |
| C=CC(=O)NC(C)C | inactive |
| O=S(=O)(O)c1cccc2ccccc12 | inactive |
| CN(C)C(=O)Oc1ccc[n+](C)c1 | inactive |
| O=c1[nH]c(=O)c2cn[nH]c2[nH]1 | inactive |
| CN(CC1(C)CCCO1)S(=O)(=O)c1ccc(Cl)c(S(N)(=O)=O)c1 (centres undefined) | inactive |

Target: 5-hydroxytryptamine receptor 2A (Homo sapiens) (UniProt P28223)
Sequence (P28223 whole entry, looked up): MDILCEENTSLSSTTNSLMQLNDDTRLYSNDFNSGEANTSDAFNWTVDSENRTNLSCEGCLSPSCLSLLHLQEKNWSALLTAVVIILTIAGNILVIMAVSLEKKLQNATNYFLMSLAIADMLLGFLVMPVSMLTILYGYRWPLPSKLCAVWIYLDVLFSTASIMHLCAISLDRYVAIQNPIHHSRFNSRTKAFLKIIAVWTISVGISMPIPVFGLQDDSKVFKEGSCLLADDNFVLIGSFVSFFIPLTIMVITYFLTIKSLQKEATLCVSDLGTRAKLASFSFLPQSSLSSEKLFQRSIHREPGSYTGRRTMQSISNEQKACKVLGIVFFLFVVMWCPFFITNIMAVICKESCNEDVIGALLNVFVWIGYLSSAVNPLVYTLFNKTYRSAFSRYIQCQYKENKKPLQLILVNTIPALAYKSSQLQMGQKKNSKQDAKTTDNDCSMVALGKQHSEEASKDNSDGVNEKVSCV
Assay: 5-hydroxytryptamine receptor 2A (HTR2A) small molecule antagonists, cell-based qHTS assay (AID 1963586); also: nearly all actives have a fitted effect of over 45% in size
Conditions: HTR2A-CHO cells, DOI-induced calcium flux, fluorescence; series mostly up to 61.5 µM
Outline: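 CHO cells stably expressing human HTR2A were plated for 18 h at 37 C, then loaded with calcium dye for 1 h. Compounds were preincubated 5 min at room temperature before DOI (4 nM solution) was added. Kinetic fluorescence was read for 3 min.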

| SMILES | Potency |
| --- | --- |
| CCN(CC)c1ccc2c(C)cc(=O)oc2c1 | inactive |
| C/C=C/C(=O)C1=C(C)C=CCC1(C)C | inactive |
| CC(C)=CCC/C(C)=C/C#N | inactive |
| C1CSCCS1 | inactive |
| CCCCCCCCS(=O)(=O)Cl | inactive |
| O=C1CC2CC1C1CCCC21 (centres undefined) | inactive |
| Cc1ccc2oc(=O)ccc2c1 | inactive |
| CCC(=O)O[C@@H]1C[C@H]2CC[C@]1(C)C2(C)C | inactive |
| CC1(C)C(C=C(Cl)Cl)C1C(=O)OCc1cccc(Oc2ccccc2)c1 (centres undefined) | inactive |
| CCCCC(CC)COCC1CO1 (centres undefined) | inactive |
| OCCC(F)(F)C(F)(F)C(F)(F)C(F)(F)C(F)(F)C(F)(F)F | inactive |
| NC(=O)c1ccccc1Cl | inactive |
| CC(=O)Nc1ncc([N+](=O)[O-])s1 | inactive |
| CC(C)(C)NC(N)=O | inactive |
| NC(=O)CCCCC(N)=O | inactive |
| Nc1ccc(N)c(Cl)c1 | inactive |
| CS(=O)(=O)O | inactive |
| CCCCCCCCOCCC#N | inactive |
| O=C(O)c1ccccc1OP(=O)(O)O | inactive |
| CCOC(=O)C(C)Oc1ccc(Oc2cnc3cc(Cl)ccc3n2)cc1 (centres undefined) | inactive |
| CCOC(=O)CN1CCCC1=O | inactive |
| CC(=O)O[C@H]1C[C@@H]2CC[C@@]1(C)C2(C)C | inactive |
| BrC1CCC(Br)C(Br)CCC(Br)C(Br)CCC1Br (centres undefined) | inactive |
| CC(=O)CC(C)(C)C1CCCCC1 | inactive |
| C=CC(=O)NC(C)C | inactive |
| O=S(=O)(O)c1cccc2ccccc12 | inactive |
| CC(C)CCCCCCc1ccc(O)cc1 | 34 µM (active) |
| CN(C)C(=O)Oc1ccc[n+](C)c1 | inactive |
| O=c1[nH]c(=O)c2cn[nH]c2[nH]1 | inactive |
| CN(CC1(C)CCCO1)S(=O)(=O)c1ccc(Cl)c(S(N)(=O)=O)c1 (centres undefined) | inactive |
